From PubChem BioAssay
G9a block = qHTS Assay for Inhibitors of Histone Lysine Methyltransferase G9a. Histone-lysine N-methyltransferase EHMT2 (Homo sapiens), Q96KQ7. G9a H3K9 monomethylation, AlphaScreen, 2 h. hit rate 8.8% among 350,000. AID 504332, 2011. Potency, µM (top dose mostly 102 µM), usual class: inhibitors; also: nearly all actives have a fitted effect of over 75% in size
Target sequence (Q96KQ7 913-1193 limits assumed): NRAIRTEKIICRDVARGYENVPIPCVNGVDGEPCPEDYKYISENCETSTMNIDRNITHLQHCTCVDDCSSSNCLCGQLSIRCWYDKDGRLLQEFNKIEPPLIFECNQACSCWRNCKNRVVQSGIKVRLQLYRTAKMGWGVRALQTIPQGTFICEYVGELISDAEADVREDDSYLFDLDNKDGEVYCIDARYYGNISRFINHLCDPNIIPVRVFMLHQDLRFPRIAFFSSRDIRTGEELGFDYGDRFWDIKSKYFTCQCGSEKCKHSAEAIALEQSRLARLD
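Chemiluminescent proximity detection of H3K9 monomethylation, read after 10 min bead incubation in the dark. Reaction: 20 nM G9a, 500 nM biotin-H3K9 peptide, 20 uM SAM cofactor, 2 h, room temperature, following 15 min enzyme-compound preincubation.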
Lamin A splicing = qHTS Assay for Modulators of Lamin A Splicing; hit rate 0.01% among 200,000; Potency, µM (top dose mostly 46.1 µM), actives largely listed as inhibitors; HeLa LMNA splicing GFP/RFP minigene ratio, 48 h; active = well fitted inhibition curve with a large enough effect in the signal ratio, with a control signal flat, not every such curve was filed as active; inconclusive = small, poorly fitted or top-dose-only effect, or effect the other way, or a change in a side signal; the % refers to the signal ratio
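S3 HeLa cells stably expressing lamin A-EGFP splicing minigene plus DsRed2, 600 cells/well, 48 h compound exposure at 37C. Laser-scanning cytometry; analysed as GFP (500-530 nm)/RFP (575-640 nm) total intensity ratio; 0.5% DMSO vehicle.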
Sfp inh = qHTS Assay for Inhibitors of Bacillus subtilis Sfp phosphopantetheinyl transferase (PPTase). Biochemical Sfp PPTase activity, qHTS. Potency, µM, most hits filed as inhibitors. hit rate 3.5% among 310,000. 4'-phosphopantetheinyl transferase ffp (Bacillus subtilis), Q9F4F7;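 also: the enzyme is Sfp with the accession as filed and its product quenches rhodamine fluorescence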
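Reaction rates are the 30-min fluorescence difference (ex 525, em 598 nm) in wells containing 15 nM Sfp, 5 uM rhodamine-CoA and 12.5 uM BHQ-2-YbbR at pH 7.6 with 10 mM MgCl2.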
JMJD2E inh = qHTS Assay for Inhibitors of Human Jumonji Domain Containing 2E (JMJD2E); Potency, µM (top dose mostly 57.1 µM), most hits filed as inhibitors; hit rate 1.6% among 230,000; Lysine-specific demethylase 4E (Homo sapiens), B2RXH2; JMJD2E catalytic domain, FDH-coupled NADH fluorescence (FDH is formaldehyde dehydrogenase); AID 2147, 2009; active = well fitted inhibition curve with a large enough effect, not every such curve was filed as active; inconclusive = small, poorly fitted or top-dose-only effect, or another doubt; inactive = no such curve, though single readings can be large or run the other way; also: nearly all actives have a fitted effect of over 50% in size
Target sequence (B2RXH2 1-337 limits assumed): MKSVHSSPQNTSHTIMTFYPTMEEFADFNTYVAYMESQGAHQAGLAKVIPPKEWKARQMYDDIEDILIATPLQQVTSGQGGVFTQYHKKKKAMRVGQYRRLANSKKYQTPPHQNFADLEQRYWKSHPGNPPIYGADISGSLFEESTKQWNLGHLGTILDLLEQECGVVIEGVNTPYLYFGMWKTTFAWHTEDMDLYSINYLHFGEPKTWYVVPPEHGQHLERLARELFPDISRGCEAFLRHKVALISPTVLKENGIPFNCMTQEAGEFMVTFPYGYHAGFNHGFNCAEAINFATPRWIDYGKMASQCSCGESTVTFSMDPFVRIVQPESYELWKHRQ
miR-21 act = qHTS Assay for Modulators of miRNAs and/orActivators of miR-21 | Potency, µM (highest dose often 38.3 µM), usual class: activators | 340,000 tested, under 10 active | HeLa miR-21 FLuc reporter, luciferase, 48 h | AID 2288, 2010;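 also: miR-21 action dims this reporter so a rising signal means less miR-21 action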
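HeLa miR-21-FLuc reporter line, endogenous miR-21; 2000 cells/well in DMEM/10% FBS; compound titration up to ~40uM final, 48 h, 37 degree Celsius; luciferase detection reagent, 15 min lysis, CCD luminescence.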
ALDH1A1 inh = qHTS Assay for Inhibitors of Aldehyde Dehydrogenase 1 (ALDH1A1); hit rate 7.3% among 220,000; Aldehyde dehydrogenase 1A1 (Homo sapiens), P00352; Purified ALDH1A1, NADH fluorescence, propionaldehyde substrate; Potency, µM (doses to about 75.3 µM), hits mostly inhibitors; AID 1030, 2008; active = well fitted inhibition curve with a large enough effect, not every such curve was filed as active; inconclusive = small, poorly fitted or top-dose-only effect, or another doubt; inactive = no such curve, though single readings can be large or run the other way
A number is an active result; . = inactive; ? = inconclusive; / = not tested or not shown; ! = repeats disagree; [ ] = another dose, or the depositor's remark. In the library only some 13% were active in any assay of this set; here they are far more common. Unless noted, calls follow the shape of the dose curve; as a rule, active = well fitted curve in the direction sought with a large enough effect; inconclusive = small, poorly fitted or top-dose-only effect, or another doubt; inactive = no such curve, though single readings can be large; an effect the other way counts as inactive or inconclusive.

SMILES	G9a block	Lamin A splicing	Sfp inh	JMJD2E inh	miR-21 act	ALDH1A1 inh
CCC(=O)N1CCc2cc(S(=O)(=O)NC(C(=O)NC(C)c3ccccc3)C(C)C)ccc21 (stereo not drawn)	.	.	.	.	.	.
O=c1cc(-c2ccccc2)oc2cc(O)c(O)c(O)c12	/	/	28µM!	13µM	/	15µM!
O=C1C2C3C=CC(C3)C2C(=O)N1CN(Cc1ccccc1)CN1C(=O)C2C3C=CC(C3)C2C1=O (stereo not drawn)	.	.	.	.	.	.
CC(C(=O)NCCN1C(=O)S/C(=C\c2cccnc2)C1=O)N1C(=O)c2ccccc2C1=O (stereo not drawn)	.	.	.	.	.	.
CC1=CC(=C2C(=O)c3ccccc3C2=O)C=C(C)N1Cc1ccco1	.[12.7 µM]	.	44.7µM	.	.	7.94µM
CC(C)(C)C(=O)CSc1ccc(S(=O)(=O)N2CCN(Cc3ccccc3)CC2)cn1	.[12.7 µM]	/	/	/	/	/
COc1cc(/C=C(\C#N)c2nc3ccccc3[nH]2)c([N+](=O)[O-])cc1OCc1ccccc1	.	?	.	.	.	0.56µM
Cc1cccc(C2=N/C(=C\c3cccnc3)C(=O)O2)c1	?	.	.	?	.	.
CCN1C/C(=C/c2cccs2)c2nc3ccccc3c(C(=O)O)c2C1	/	/	45µM	25µM	.	/
CCOC(=O)C(N)CSC1CC(=O)N(CCc2ccccc2)C1=O (stereo not drawn)	/	/	.	/	.	/
CNc1ccccc1C(C)(C)c1cc(-c2cccc([N+](=O)[O-])c2)no1	31.6µM	.	.	.	.	.
O=C(Nc1ccc(-c2ccccc2)cc1)c1ccccc1	.[0.501 µM]	/	.	/	.	/
O=C(Nc1ccc(Cl)cc1C(=O)N1CCOCC1)c1cccc([N+](=O)[O-])c1	.	?	.	.	.	.
CC(C)NC(=O)CC(c1ccccc1)c1cc(Br)ccc1O (stereo not drawn)	?	.	100µM	.	.	.
COCCNC(=O)[C@H](C)[C@H]1C[C@]1(C)[C@H](NC(=O)OCc1ccccc1)c1ccccc1	?	.	.	.	.	28µM!
CCCCCC/C(C=O)=C\c1ccccc1	.[0.501 µM]	/	/	/	/	.
O=C1NN(c2ccccc2)C(=O)/C1=C/c1ccc(-c2ccc(C(=O)O)cc2)o1	/	/	.	/	.	/
COc1cc(/C=C2\SC(=S)N(C(C(=O)O)c3ccccc3)C2=O)ccc1O (stereo not drawn)	8.91µM	/	?	.	.	/
CC1Cc2ccccc2N1C(=O)CN1CCC(n2nnc3cc(C(F)(F)F)ccc32)CC1 (stereo not drawn)	.	?	.	.	?	11µM
Cc1sc2nc(C3CC3)nc(N3CCN(C(=O)c4ccccc4F)CC3)c2c1C	45µM	/	.	/	.	/
Nc1ccc(-c2ccc(Nc3cc(S(=O)(=O)O)c(N)c4c3C(=O)c3ccccc3C4=O)cc2)c(S(=O)(=O)O)c1	/	/	/	/	/	.[13.5 µM]
COc1ccc(-n2cc(C(=O)NCc3ccccc3)c3ccccc3c2=O)cc1	?	.	/	/	.	/
CC(NC(=O)CCCc1ccccc1)c1ccncc1 (stereo not drawn)	.	/	.	/	.	/
CCCCC(=Nc1ccc(N)cc1)C1=C(O)C(C(=O)OC)C(C)(C)CC1=O (stereo not drawn)	1µM	.	.	?	.	?
COc1ccc2ccccc2c1/C=N/Nc1ccc(Cl)c(C(=O)O)c1	45µM	/	.	/	.	/
SMILES	G9a block	Lamin A splicing	Sfp inh	JMJD2E inh	miR-21 act	ALDH1A1 inh
CCOCCc1nn2c(=O)cc(COC(=O)c3ccco3)nc2s1	.	.	/	/	.	/
Nc1ccc(C(=O)N2CCN(S(=O)(=O)c3ccc(Br)cc3)CC2)cc1[N+](=O)[O-]	45µM	/	/	/	/	/
Cc1nnc(N2C(=O)C(O)=C(C(=O)c3ccco3)C2c2ccc(C(C)C)cc2)s1 (stereo not drawn)	45µM	.	56µM	.	.	.
O=C(O)Cn1c(=S)sc2ccccc21	71µM	/	.	.	.	.
COc1ccc2cc(C3CC(c4ccco4)=NN3S(=O)(=O)c3ccccc3)c(Cl)nc2c1 (stereo not drawn)	?	.	.	.	.	.
CCOc1cc(/C=C2\SC(=N)N(c3nonc3N)C2=O)ccc1OCCN1CCOCC1	/	?	.	.	.	.
COc1ccc2nc(NC(=O)Cc3cccs3)sc2c1	?	.	.	.	.	.
CCc1ccc(NC(=O)C(NS(=O)(=O)c2cccs2)C(C)C)cc1 (stereo not drawn)	.	/	/	/	.	/
COc1ccc(CNC(=O)c2ccc3nc(-c4ccc(F)cc4)c(-c4ccc(F)cc4)nc3c2)cc1	.	.	/	/	.	/
O=C(c1ccc(-n2c(SCc3cc(F)ccc3F)nc3ccccc3c2=O)cc1)N1CCOCC1	.	.	?	.	.	35.5µM
O=C(NN=C1C2CC3CC(C2)CC1C3)c1cccc(S(=O)(=O)N2CCOCC2)c1	?	.	.	.	.	?
OCCN(Cc1ccccc1)CC1CCCCC1	11.2µM	.	.	?	.	.
COc1cccc(NC(=O)C2CCN(c3nnc(C)c4c(C)n(-c5ccccc5)nc34)CC2)c1	.	.	/	/	.	/
CCCn1c(O)c(/C=C2\C=NN=C2c2ccccc2)sc1=S	.	?	.	.	.	.
Cc1ccc(O)c(C(=O)c2cc(C#N)c(=O)n(CC3CCCO3)c2)c1 (stereo not drawn)	.[12.7 µM]	.	.	.	.	?
CCOC(=O)c1c(NC(=O)c2cc(-c3cccc(OC)c3)on2)sc2c1CCCC2	8.91µM	/	/	/	.	/
Fc1cccc(-c2nc(-c3ccncc3)no2)c1	.	.	/	/	.	/
CCOc1ccc2c(c1)[nH]c(=S)n2C	7.94µM	/	17.8µM	.	.	/
N#CCCN(C(=O)COC(=O)CNC(=O)C12CC3CC(CC(C3)C1)C2)c1ccccc1	.[0.501 µM]	/	/	/	/	/
CCc1ccc(CN(C(=O)c2ccc(OC)cc2)C2CCS(=O)(=O)C2)cc1 (stereo not drawn)	.	/	/	/	.	/
COC(=O)/C=C/S(=O)(=O)c1ccc(NC(C)=O)cc1	8.9µM	?	?	.	?	0.32µM
Cc1ccc(C)c(Nc2nn3c(=O)c4ccc(C(=O)NCc5cccs5)cc4nc3s2)c1	.	?	/	/	?	/
COc1cc(C#CC#CCN2CCCCC2)ccc1O	.[12.7 µM]	.	.	?	.	1.58µM
CCCn1c2ccccc2c2nnc(SC(CC)C(=O)Nc3sc4c(c3C#N)CCCC4)nc21 (stereo not drawn)	?	.	.	.	.	28µM
Cn1cnc(S(=O)(=O)N2CCCC(C(=O)NCc3ccc(F)cc3)C2)c1 (stereo not drawn)	.[12.7 µM]	.	/	/	.	/
CC(=O)n1cc(N(C(=O)CCl)c2ccccc2)c2ccccc21	/	/	.	?	?	/
CN(C)S(=O)(=O)c1cccc(NC(=S)N2CCc3ccccc32)c1	.	/	?	.	.	18µM
CCOC(=O)C1=C(C)N(C)C(=O)NC1c1ccccc1OC (stereo not drawn)	.	.	.	.	.	.
